In the library only some 8.7% were active in any assay of this set; here they are far more common.
VACV Venus inh = inhibitors of vaccinia virus (Venus reporter). Vaccinia virus Venus reporter expression, fluorescence. Potency, µM (series often up to 36.5 µM), for the others: at the highest dose activity change, negative = inhibition, most hits filed as inhibitors. 0.46% of 330,000 active. AID 720580; calls by dose curve; tested in A549 cells; also: nearly all actives have a fitted effect of over 30% in size
VACV mCherry inh = inhibitors of vaccinia virus infection (mCherry reporter signal). Vaccinia virus mCherry reporter infection, fluorescence. Potency, µM (highest dose often 36.5 µM), inactives show top-dose activity change, negative = inhibition, actives largely listed as inhibitors. 0.63% of 310,000 active. AID 720579; calls by dose curve; tested in A549 cells; also: nearly all actives have a fitted effect of over 35% in size
Pf growth 48h = P. falciparum growth inhibition at 48 hours (one generation); P. falciparum luciferase growth in erythrocytes, 48 h; Potency, µM (top dose mostly 28.7 µM), for the others: at the highest dose activity change, negative = inhibition, actives largely listed as inhibitors; 5.9% of 310,000 active; AID 504832
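Luciferase-expressing P. falciparum in infected erythrocytes (2% hematocrit, 0.1% parasitemia final) in RPMI 1640/0.5% Albumax were exposed to compound for 48 hours at 37 C, 5% CO2; growth read as luminescence.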
Pf growth 96h = P. falciparum growth inhibition at 96 hour, primary screen for plastid delayed-death inhibitors; P. falciparum luciferase reporter growth, 96 h; Potency, µM (highest dose often 28.7 µM), for inactives: at the highest dose activity change, negative = inhibition, actives largely listed as inhibitors; 6.9% of 320,000 active
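Parasite growth measured via integrated firefly luciferase reporter in P. falciparum. Infected erythrocytes at 2% hematocrit, 0.05% parasitemia final were treated 96 hours at 37 C under 5% CO2, and luminescence was read.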
AMA1-RON2 inh = disrupts binding of P. falciparum AMA1 to RON2 | AlphaScreen AMA1-biotinylated RON2 peptide binding | AID 720542 | 0.2% of 360,000 active | Potency, µM (series often up to 58.2 µM), for the others: at the top dose activity change, negative = inhibition, usual class: inhibitors;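 also: 0% = vehicle wells and -100% = peptide control; nearly all actives have a fitted effect of over 45% in size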
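AMA1 (3D7) with his tag at 25 nM final met compounds first, then biotinylated RON2 peptide at 25 nM; detection used donor plus acceptor beads, 10 µg/mL apiece, read by AlphaScreen after 30 min at room temperature.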
Numbers without * were called inactive; i = inactive; ? = inconclusive; · = not tested or not shown; [ ] = dose if it differs, or a comment. Unless noted, calls follow the shape of the dose curve; as a rule, active = well fitted curve in the direction sought with a large enough effect; inconclusive = small, poorly fitted or top-dose-only effect, or another doubt; inactive = no such curve, though single readings can be large; an effect the other way counts as inactive or inconclusive. Unless noted, % is scaled to controls: 0 for no effect and ±100 for the full control effect; potency is read from the fitted curve at half-maximal effect.

SMILES | VACV Venus inh | VACV mCherry inh | Pf growth 48h | Pf growth 96h | AMA1-RON2 inh
COc1cccc(-c2cn3c(n2)sc2cc(C(=O)NCCc4ccccc4)ccc23)c1 | -15% | -12% | · | · | ·
CCOC(=O)CN(C(=O)COc1nc(-c2ccccc2)cc(C)c1C#N)c1ccccc1 | -12% | -3% | ? | ? | -8%
O=C(Nc1ccc(OC(=O)c2cccnc2)cc1)c1cccnc1 | · | · | ? | 5% | -9%
CC(=O)OC1CCC2(C)C(CCC3C4CC=C(C(C)=O)C4(C)OC(=O)CC32)C1 (stereo not drawn) | 11µM* | ? | · | · | 19%
COc1cc(=O)n2c(c1C(=O)N(C)Cc1nonc1C)CCN(C(=O)C1C(C)(C)C1(C)C)CC2 | 0% | i | · | · | ·
O=S(=O)(c1ccc(F)cc1)N(CC(O)Cn1c2ccccc2c2ccccc21)c1ccccc1 (stereo not drawn) | -10% | -19% | · | · | ·
CCc1ccc(CN(C)C(=O)c2cccc(S(=O)(=O)Nc3ccccc3OC)c2)cc1 | -21% | -29% | 10µM* | ? | -2%
Cc1cc2cc3c(cc2nc1SCc1ccc(C(=O)O)cc1)OCCO3 | -10% | i | 11% | 9.3µM* | -10%
CCC(C)(C)NC(=O)C(c1cccn1C)N(Cc1ccc(OC)cc1)C(=O)Cn1nnc2ccccc21 (stereo not drawn) | -17% | i | 9.3µM* | ? | 2%
COc1ccc(NC(=O)CN(C)C(=O)Cc2c[nH]c3ccccc23)cc1 | -16% | -18% | ? | ? | 0%
Cn1cc(C(=O)N/N=C/c2c(O)ccc3ccccc23)ccc1=O | ? | ? | 2.6µM* | 28% | ?
N#Cc1ccc(Oc2ccc(-c3nc4ccccc4nc3-c3ccccc3)cc2)cc1C#N | -17% | -17% | -25% | 3.7µM* | -6%
Cc1ccc(C2Nc3ccccc3C(=O)N2Cc2ccco2)cc1 (stereo not drawn) | ? | -27% | ? | 15µM* | -10%
COC(=O)c1cc(CNC(=O)c2ccccc2)cc(NC(=O)c2ccccc2OC)c1 | -4% | -14% | · | · | ·
COc1ccc(N(C(=O)Cn2cnc3ccccc32)C(C(=O)NC2CCCCC2)c2ccccc2)cc1 (stereo not drawn) | ? | ? | 13µM* | ? | 6%
Cc1ccc(NC(=O)N2CCC3(CC2)Oc2ccccc2C(=O)N3Cc2ccc(F)cc2)cc1 | -20% | -10% | · | · | ·
COC(=O)C1=C(c2ccc(OCc3ccccc3)cc2)C[C@@H]2CC[C@H]1N2C(=O)NCCc1ccc(F)cc1 | ? | -25% | · | · | -9%
CSC1SCC2C(=O)N(C)C(C(C)C)C(=O)OCC(NC(=O)c3cnc4ccccc4n3)C(=O)NC(C)C(=O)N(C)C1C(=O)N(C)C(C(C)C)C(=O)OCC(NC(=O)c1cnc3ccccc3n1)C(=O)NC(C)C(=O)N2C (stereo not drawn) | 0.0035µM* | ? | · | · | -16%
Cc1ccc(Cn2nnnc2CN2CCC(n3nnc4cc(C)ccc43)CC2)cc1 | -18% | -27% | ? | 13µM* | 11%
Cc1cc(Cl)ccc1OCC(=O)Nc1ccccc1CO | -22% | -9% | 13µM* | 26% | 6%
O=C(NCc1ccc2c(c1)OCO2)c1ccc2c(c1)C(=O)N(Cc1cccnc1)C2=O | -12% | · | 10% | ? | -1%
O=C(Nc1nc(-c2ccccn2)cs1)C1COc2ccccc2O1 (stereo not drawn) | ? | ? | 8.3µM* | 0.37µM* | -42%
O=Cc1c(NCc2ccc(F)cc2)c2ccccc2[nH]c1=O | -12% | i | -12% | 10µM* | 7%
Cc1ccc(C(=O)N/N=C/c2c(O)ccc3ccccc23)cn1 | ? | 2.2µM* | 3.7µM* | 8% | 48%
CCCOC(=O)c1c(N)n(Cc2cccs2)c2nc3ccccc3nc12 | · | · | · | 7.4µM* | 4%
SMILES | VACV Venus inh | VACV mCherry inh | Pf growth 48h | Pf growth 96h | AMA1-RON2 inh
CC(C)c1ccc(NC(=O)Cn2nnc(C(=O)NCc3ccco3)c2N)cc1 | -17% | i | 29% | 12µM* | -7%
Cc1ccccc1CCN(C(=O)Cn1nnc2ccccc21)C(C(=O)NC(C)(C)C)c1ccsc1 (stereo not drawn) | -15% | -3% | ? | 1.2µM* | 0%
Cc1cc(-c2ccccc2)cc(-c2ccccc2)[n+]1C | -14% | i | 10µM* | 0.93µM* | 1%
O=S(=O)(Nc1ccncc1)c1cc(Cl)c(Cl)cc1Cl | · | · | 32% | 7.4µM* | 10%
Cc1ccc(NC(=O)c2ccc(NCCN)c([N+](=O)[O-])c2)cc1Cl | -12% | -13% | 4.1µM* | 7% | -6%
CS(=O)(=O)c1ccc2nc(NC(=O)CCS(=O)(=O)c3ccccc3)sc2c1 | -19% | -7% | -8% | 94% | -7%
OCC[N+]12CCC(CC1)C(C(O)(c1ccccc1)c1ccccc1)C2 (stereo not drawn) | -4% | -2% | ? | -38% | -2%
CCN(CC)S(=O)(=O)c1ccc2c(c1)c(=O)c(C(=O)N1CCN(c3cc(Cl)ccc3C)CC1)cn2C | -11% | -26% | · | · | ·
Cc1ccc(OCC(=O)Nc2cc(S(=O)(=O)N3CCCCC3)ccc2N2CCN(C)CC2)c(C)c1 | ? | ? | 2.3µM* | 1.5µM* | ?
COC(=O)c1ccc(NC(=O)Cc2coc3cc(C)ccc23)cc1 | 2% | -14% | · | · | ·
COc1cccc(C(=O)/C=C/Nc2ccc(S(=O)(=O)Nc3ccc(C(C)=O)cc3)cc2)c1 | ? | ? | 10µM* | 13µM* | -4%[2.32 µM]
CCOC(=O)c1cc(S(=O)(=O)Nc2ccc(Br)c(C)c2)[nH]n1 | -3% | -9% | · | · | ·
Nc1cc(Cl)nc(N/N=C/c2c(O)ccc3ccccc23)n1 | ? | 28µM* | ? | ? | 22%
CCOP(=S)(OCC)Oc1ccc2c(C)c(Cl)c(=O)oc2c1 | -17% | -24% | ? | ? | 8%
CCCCN(Cc1cc2cc(OC)ccc2[nH]c1=O)S(=O)(=O)c1ccc(C)cc1 | -28% | ? | ? | 7% | 14%
O=C(Cn1ncc2c(=O)oc3ccccc3c21)NCc1ccc(Cl)cc1 | 17% | 7% | · | · | ·
O=C(NN=Cc1c(O)ccc2ccccc12)c1ccncc1 | ? | 2.5µM* | · | · | -5%
COc1cccc(/C=C2\SC(=S)N(NS(=O)(=O)c3ccccc3)C2=O)c1OC | · | · | 18% | 34% | 11%
COc1cc(Br)c(-c2sc(Nc3ccccc3)n[n+]2-c2ccc(F)cc2)cc1OC | -8% | ? | 1.9µM* | 3.7µM* | 78%
Cc1cc(C)nc(N2CCCC(C(=O)Nc3ccc4nc(C)c(C)nc4c3)C2)n1 (stereo not drawn) | · | · | 12µM* | · | -7%
CCC1CN(CCNC(=O)c2cccc3nccnc23)Cc2cc(OC)ccc2O1 (stereo not drawn) | 1% | -8% | · | · | ·
Cc1ccc(-n2c(C)cc(/C=N/NC(=O)CC3(C)OCCO3)c2C)cc1 | -18% | -22% | 13µM* | ? | 75%
CCS(=O)(=O)N1CCC(C(=O)Nc2cc(C)ccc2O)CC1 | · | · | -6% | 12µM* | -11%
CN(C)C1C(=O)C(C(N)=O)=C(O)[C@@]2(O)C(=O)C3=C(O)c4c(O)cccc4[C@](C)(O)C3C(O)C12 (stereo partly drawn) | -3% | -15% | · | · | ·
COc1cc(C(=O)N(CCN(C)C)CC2CCCN(Cc3ccccc3F)C2)ccc1C (stereo not drawn) | · | · | 10µM* | -17% | -12%
COc1cc(OC)c(OC)cc1/C=C1/Cc2ccccc2C1=O | · | · | 4% | ? | 0%
O=C1CCC(=O)N1CN(C(=O)c1ccco1)c1ccc(Cl)c(Cl)c1 | -11% | -9% | 23% | 10µM* | -16%
CCOC(=O)C1CCCN(C(=O)c2ccc3c(c2)OCO3)C1 (stereo not drawn) | -16% | -13% | -15% | · | 9%

Screening data as filed in PubChem BioAssay.
